# Source: PubChem BioAssay (Tox21)
# Where “and” joins values, the source holds several entries; their conditions need not be identical. Identical values can stand only once. Inconclusive results are not listed. Entries that show only a call come without a potency. Where a structure was tested more than once in an assay, its records may differ in their call. Calls of active or inactive are those of the source. Calls come from the whole dose curve; as a rule, active = well fitted curve in the direction sought with a large enough effect in the repeat runs; inconclusive = weak or mixed curves; inactive = no such curve, though single readings can be large; an effect the other way counts as inactive or inconclusive.
# Legend:
# [1] = A CellTox Green Cytotoxicity Assay to monitor cytotoxicity in HepG2 cells - 0 hour (AID 1224882); note: nearly all actives have a fitted effect of over 35% in size; note: potency is the fitted concentration of half-maximal effect
# Procedure, shortened: (§1)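 Cells and non-lytic dye reagent are dispensed together (600 HepG2 cells/well) and incubated 5 h before DMSO compound transfer. Kinetic fluorescence is then recorded in the same wells during 40 h at 37 C.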
# [2] = A CellTox Green Cytotoxicity Assay to monitor cytotoxicity in HepG2 cells - 32 hour (AID 1224883); note: nearly all actives have a fitted effect of over 50% in size; note: potency is the fitted concentration of half-maximal effect
# Procedure, shortened: as §1
# [3] = A CellTox Green Cytotoxicity Assay to monitor cytotoxicity in HEK293 cells - 8 hour (AID 1224884); note: nearly all actives have a fitted effect of over 35% in size; note: potency is the fitted concentration of half-maximal effect
# Procedure, shortened: (§2)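 Cells (HEK293, 600/well) and dye reagent are dispensed together. After 5 h at 37 C, 23 nL compound is pinned in. Plates stay at 37 C for 40 h with fluorescence read at 0h, 8h, 16h, 24h, 32h and 40h.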
# [4] = qHTS RealTime-Glo MT Cell Viability Assay in HEK293 cells - 24 hour (AID 1224886); note: nearly all actives have a fitted effect of over 50% in size; note: potency is the fitted concentration of half-maximal effect; for activity change, negative = cytotoxicity: top concentration of the series differs between compounds
# Procedure, shortened: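 Tox21 10K qHTS, HEK293, 600 cells/well, RealTime-Glo reagent co-dispensed with cells; 5 h preincubation, compound by pintool, 37 C, luminescence at 0–40 h.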
# [5] = qHTS RealTime-Glo MT Cell Viability Assay in HEK293 cells - 8 hour (AID 1224887); note: nearly all actives have a fitted effect of over 50% in size; note: potency is the fitted concentration of half-maximal effect; for activity change, negative = cytotoxicity: top concentration of the series differs between compounds
# Procedure, shortened: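 Real-time viability in HEK293: signal arises when living cells convert a prosubstrate for NanoLuc in the medium, so luminescence tracks viable cell number. Compound (23 nL, DMSO) added 5 h post-seeding; kinetic reads at 0–40 h, 37 C.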
# [6] = qHTS RealTime-Glo MT Cell Viability Assay in HepG2 cells - 0 hour (AID 1224889); note: nearly all actives have a fitted effect of over 50% in size
# Procedure, shortened: (§3)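 Cells + NanoLuc/prosubstrate dispensed (600 cells/well) → 5 h at 37 C/5% CO2 → compounds in DMSO transferred → 40 h incubation at 37 C, luminescence read at 0, 8, 16, 24, 32, 40 h.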
# [7] = A CellTox Green Cytotoxicity Assay to monitor cytotoxicity in HepG2 cells - 8 hour (AID 1224890); note: nearly all actives have a fitted effect of over 45% in size; note: potency is the fitted concentration of half-maximal effect
# Procedure, shortened: as §1
# [8] = qHTS assay to identify small molecule antagonists of the estrogen receptor alpha (ER-alpha) signaling pathway using the BG1 cell line in the presence of 0.1 nM 17-beta-estradiol - cell viability counter screen (AID 1259241); note: nearly all actives have a fitted effect of over 40% in size; note: potency is the fitted concentration of half-maximal effect
# Procedure, shortened: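 Live-cell protease activity (CellTiter-Fluor fluorescence, 30 min) was read in the same wells after VM7Luc4E2 cells had been exposed to compounds with 0.1 nM 17beta-estradiol for 22 hr at 37C.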
# [9] = qHTS RealTime-Glo MT Cell Viability Assay in HepG2 cells - 16 hour (AID 1224885); note: nearly all actives have a fitted effect of over 50% in size
# Procedure, shortened: as §3
# [10] = A CellTox Green Cytotoxicity Assay to monitor cytotoxicity in HEK293 cells - 16 hour (AID 1224888); note: nearly all actives have a fitted effect of over 35% in size; note: potency is the fitted concentration of half-maximal effect
# Procedure, shortened: as §2
compound,measurement,setting,value
N#CC1(N=NC2(C#N)CCCCC2)CCCCC1,Potency,[1],inactive
same,Potency,[2],inactive
same,Potency,[3],inactive
same,Potency,[4],inactive
same,Potency,[5],inactive
same,outcome,[6],inactive
same,Potency,[7],inactive
same,Potency,[8],inactive
CCCN(CCC)C(=O)Cc1c(-c2ccc(Cl)cc2)nc2ccc(Cl)cn12,Potency,[1],inactive
same,Potency,[3],inactive
same,Potency,[9],inactive
same,Potency,[4],5.35 µM (active)
same,Potency,[5],5.35 µM (active)
same,Potency,[10],inactive
same,outcome,[6],inactive
same,Potency,[7],inactive
same,Potency,[8],inactive
CN(C)C(=O)Nc1cccc(OC(=O)NC(C)(C)C)c1,Potency,[1],inactive
same,Potency,[2],inactive
same,Potency,[9],inactive
same,Potency,[4],inactive
same,Potency,[5],inactive
same,Potency,[10],inactive
same,outcome,[6],inactive
same,Potency,[7],inactive
same,Potency,[8],inactive
C=CCc1ccc(OC(=O)Cc2ccccc2)c(OC)c1,Potency,[1],inactive
same,Potency,[3],inactive
same,Potency,[9],inactive
same,Potency,[5],inactive
same,Potency,[10],inactive
same,Potency,[7],inactive
same,Potency,[8],inactive
O=C(O)C(F)(F)C(F)(F)C(F)(F)C(F)(F)C(F)(F)C(F)(F)C(F)(F)C(F)(F)F,Potency,[1],inactive
same,Potency,[2],inactive
same,Potency,[3],inactive
same,Potency,[4],inactive
same,Potency,[5],inactive
same,Potency,[10],inactive
same,Potency,[7],inactive
same,Potency,[8],inactive
CCC(C)(C)c1ccc(O)c(C(C)(C)CC)c1,Potency,[1],inactive
same,Potency,[2],30.6 µM (active)
same,Potency,[3],48.5 µM (active) and inactive
same,Potency,[4],43.2 µM (active)
same,Potency,[5],24.3 µM (active)
same,outcome,[6],inactive
same,Potency,[8],inactive
O=[N+]([O-])c1cc(Cl)c(Cl)cc1Cl,Potency,[1],inactive
same,Potency,[2],inactive
same,Potency,[3],inactive
same,Potency,[4],inactive
same,Potency,[5],inactive
same,Potency,[10],inactive
same,Potency,[7],inactive
same,Potency,[8],inactive
[Cl-].[Cl-].[Hg+2],Potency,[1],inactive
same,Potency,[2],24.4 µM (active) and 3.09 µM (active)
same,Potency,[3],inactive and 15.5 µM (active)
same,Potency,[5],43.5 µM (active) and 3.47 µM (active)
same,Potency,[10],38.7 µM (active) and 11 µM (active)
same,Potency,[7],48.8 µM (active) and 4.9 µM (active)
same,Potency,[8],27.2 µM (active) and 21.7 µM (active)
COc1ccc(C(=O)c2c(C)n(CCN3CCOCC3)c3ccccc23)cc1,Potency,[1],0.952 µM (active)
same,Potency,[3],inactive
same,Potency,[9],inactive
same,Potency,[5],inactive
same,Potency,[10],inactive
same,outcome,[6],inactive
same,Potency,[7],1.07 µM (active)
same,Potency,[8],inactive
Nc1c(Br)cc(Br)c2c1C(=O)c1ccccc1C2=O,cytotoxicity,[1],-4.24% [at 15.8 µM] (inactive)
same,cytotoxicity increase,[2],-5.33% [at 15.8 µM] (inactive)
same,cytotoxicity increase,[3],-10.2% [at 15.8 µM] (inactive)
same,activity change,[10],"-11% [at 15.8 µM, stronger effect = higher value] (inactive)"
same,"activity change, negative = cytotoxicity",[6],-16.3% [at 15.8 µM] (inactive)
same,cytotoxicity increase,[7],-5.92% [at 15.8 µM] (inactive)
same,"activity change, negative = cytotoxicity",[8],-0.0291% [at 19 µM] (inactive)
O=S(=O)(c1ccccc1)c1ccccc1,Potency,[1],inactive
same,Potency,[2],inactive
same,Potency,[3],inactive
same,Potency,[4],inactive
same,Potency,[5],inactive
same,Potency,[7],inactive
same,Potency,[8],inactive
C[N+](C)(C)CCOC(=O)C(O)(c1ccccc1)c1ccccc1,Potency,[1],inactive
same,Potency,[2],inactive
same,Potency,[3],inactive
same,Potency,[4],inactive
same,Potency,[5],inactive
same,Potency,[10],inactive
same,Potency,[7],inactive
same,Potency,[8],inactive
COP(=O)(OC)OC(Br)C(Cl)(Cl)Br (stereo not given),Potency,[1],inactive
same,Potency,[2],inactive
same,Potency,[3],inactive
same,Potency,[5],inactive
same,Potency,[10],inactive
same,outcome,[6],inactive
same,Potency,[7],inactive
same,Potency,[8],inactive
CCC1(CC)C(=O)NC(=O)NC1=O,Potency,[1],inactive
same,Potency,[3],inactive
same,Potency,[9],inactive
same,Potency,[4],inactive
same,Potency,[5],inactive
same,Potency,[10],inactive
same,outcome,[6],inactive
same,Potency,[7],inactive
same,Potency,[8],inactive
C#C[C@]1(O)CC[C@H]2[C@@H]3CCC4=CC(=O)CCC4=C3C=C[C@@]21CC,Potency,[1],inactive
same,Potency,[3],inactive
same,Potency,[5],inactive
same,Potency,[10],inactive
same,outcome,[6],inactive
same,Potency,[7],inactive
same,Potency,[8],inactive
CC(C)[C@@H](C(=O)O[C@@H](C#N)c1cccc(Oc2ccccc2)c1)c1ccc(Cl)cc1,Potency,[1],inactive
same,Potency,[2],inactive
same,Potency,[3],inactive
same,Potency,[10],inactive
same,outcome,[6],inactive
same,Potency,[7],inactive
same,Potency,[8],inactive
CCCN(CCC)c1c([N+](=O)[O-])cc(C(C)C)cc1[N+](=O)[O-],Potency,[1],inactive
same,Potency,[2],inactive
same,Potency,[3],inactive
same,Potency,[4],inactive
same,Potency,[5],inactive
same,Potency,[7],inactive
same,Potency,[8],inactive
CCCCOC(=O)CCC(=O)OCCCC,Potency,[1],inactive
same,Potency,[3],inactive
same,Potency,[4],inactive
same,Potency,[5],inactive
same,Potency,[10],inactive
same,outcome,[6],inactive
same,Potency,[7],inactive
same,Potency,[8],inactive
C1CS1,Potency,[1],inactive
same,Potency,[2],inactive
same,Potency,[3],inactive
same,Potency,[4],inactive
same,Potency,[5],inactive
same,outcome,[6],inactive
same,Potency,[7],inactive
same,Potency,[8],inactive
COc1cc(C[C@@H](C)N)c(OC)cc1Br,Potency,[1],inactive
same,Potency,[3],inactive
same,Potency,[9],inactive
same,Potency,[4],inactive
same,Potency,[5],inactive
same,Potency,[10],inactive
same,Potency,[7],inactive
same,Potency,[8],inactive
CN1CC[C@]23c4c5ccc(O)c4O[C@H]2[C@@H](O)C=C[C@H]3[C@H]1C5,Potency,[2],inactive
same,Potency,[3],inactive
same,Potency,[9],inactive
same,Potency,[4],inactive
same,Potency,[5],inactive
same,Potency,[10],inactive
same,Potency,[7],inactive
same,Potency,[8],inactive
CCOP(=S)(S)OCC,Potency,[1],inactive
same,Potency,[2],inactive
same,Potency,[3],inactive
same,Potency,[4],inactive
same,Potency,[5],inactive
same,outcome,[6],inactive
same,Potency,[7],inactive
same,Potency,[8],inactive
OCCCl,Potency,[1],inactive
same,Potency,[2],inactive
same,Potency,[3],inactive
same,Potency,[4],inactive
same,Potency,[5],inactive
same,outcome,[6],inactive
same,Potency,[7],inactive
same,Potency,[8],inactive
CC(=O)OC(c1ccccc1)C(Cl)(Cl)Cl (stereo not given),Potency,[2],24.5 µM (active)
same,Potency,[3],19.5 µM (active)
same,Potency,[4],inactive
same,Potency,[5],inactive
same,outcome,[6],inactive
same,Potency,[7],24.5 µM (active)
same,Potency,[8],inactive
O=CC=O,Potency,[1],inactive
same,Potency,[2],inactive
same,Potency,[9],inactive
same,Potency,[4],inactive
same,Potency,[5],inactive
same,Potency,[10],inactive
same,outcome,[6],inactive
same,Potency,[7],inactive
same,Potency,[8],inactive
C=CCN1C[C@H](C)N([C@H](c2ccc(C(=O)N(CC)CC)cc2)c2cccc(OC)c2)C[C@H]1C,Potency,[1],inactive
same,Potency,[3],inactive
same,Potency,[9],inactive
same,Potency,[5],inactive
same,outcome,[6],inactive
same,Potency,[7],inactive
same,Potency,[8],inactive
C[Si](Cn1cncn1)(c1ccc(F)cc1)c1ccc(F)cc1,Potency,[1],inactive
same,Potency,[2],50.6 µM (active) and 49 µM (active)
same,Potency,[3],inactive
same,Potency,[4],25.4 µM (active) and 21.9 µM (active)
same,outcome,[6],inactive
same,Potency,[7],inactive
same,Potency,[8],inactive
CN(C)N,Potency,[1],inactive
same,Potency,[9],inactive
same,Potency,[4],inactive
same,Potency,[5],inactive
same,outcome,[6],inactive
same,Potency,[7],inactive
same,Potency,[8],inactive
O=C(NC(=O)c1cc(F)c(F)cc1Cl)Nc1cc(F)ccc1N1CCC(C(=O)O)CC1,Potency,[2],inactive
same,Potency,[3],inactive
same,Potency,[9],inactive
same,Potency,[4],inactive
same,Potency,[5],inactive
same,outcome,[6],inactive
same,Potency,[8],inactive
OCC1CO1 (stereo not given),Potency,[3],44.4 µM (active) and inactive
same,Potency,[9],inactive
same,Potency,[4],inactive
same,Potency,[5],inactive
same,Potency,[10],inactive
same,outcome,[6],inactive
same,Potency,[8],inactive
CC(C)(C)NCC(O)c1ccccc1Cl (stereo not given),Potency,[1],inactive
same,Potency,[2],inactive
same,Potency,[3],inactive
same,Potency,[4],inactive
same,Potency,[5],inactive
same,outcome,[6],inactive
same,Potency,[7],inactive
same,Potency,[8],inactive
COc1cc(CC(C)N)c(OC)cc1Br (stereo not given),Potency,[1],inactive
same,Potency,[3],inactive
same,Potency,[9],inactive
same,Potency,[4],inactive
same,Potency,[5],inactive
same,outcome,[6],inactive
same,Potency,[7],inactive
same,Potency,[8],inactive
O=C(O)C(Cl)(Cl)Br,Potency,[1],inactive
same,Potency,[2],inactive
same,Potency,[3],inactive
same,Potency,[4],inactive
same,Potency,[5],inactive
same,outcome,[6],inactive
same,Potency,[7],inactive
same,Potency,[8],inactive
Clc1ccc2ccccc2c1,Potency,[1],inactive
same,Potency,[2],inactive
same,Potency,[9],inactive
same,Potency,[7],inactive
same,Potency,[8],inactive
CCCC[N+](CCCC)(CCCC)CCCC,Potency,[1],inactive
same,Potency,[2],inactive
same,Potency,[3],inactive
same,Potency,[5],inactive
same,Potency,[10],inactive
same,outcome,[6],inactive
same,Potency,[7],inactive
same,Potency,[8],inactive
O=C(Cc1ccccc1)c1ccccc1,Potency,[1],inactive
same,Potency,[2],inactive
same,Potency,[9],inactive
same,Potency,[4],inactive
same,Potency,[5],inactive
same,Potency,[10],inactive
same,outcome,[6],inactive
same,Potency,[8],inactive
CCCN(CCOc1c(Cl)cc(Cl)cc1Cl)C(=O)n1ccnc1,Potency,[1],inactive
same,Potency,[3],inactive
same,Potency,[9],inactive
same,Potency,[4],22.3 µM (active) and 27.5 µM (active)
same,Potency,[5],44.6 µM (active) and 27.5 µM (active)
same,Potency,[10],inactive
same,Potency,[7],inactive
same,Potency,[8],inactive
CC(C)(C)c1ccc(CCOc2ncnc3ccccc23)cc1,Potency,[1],inactive
same,Potency,[3],inactive
same,Potency,[9],inactive
same,Potency,[4],inactive
same,Potency,[5],inactive
same,Potency,[10],inactive
same,outcome,[6],inactive
same,Potency,[7],inactive
same,Potency,[8],inactive
CN1C(=O)CN=C(c2ccccc2)c2cc([N+](=O)[O-])ccc21,Potency,[1],inactive
same,Potency,[2],inactive
same,Potency,[3],inactive
same,Potency,[4],inactive
same,Potency,[5],inactive
same,outcome,[6],inactive
same,Potency,[7],inactive
same,Potency,[8],inactive
